hgDAF12 agonist = agonists of H. glycines DAF-12 nuclear receptor. HEK293 GAL4-hgDAF12 UAS-luciferase reporter, agonist luminescence; normalized to butyrate control. activation, % at 6.8 µM. 370,000 compounds, 1.8% hits. AID 687014;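 active = activation above a cutoff set at the mean of all screened compounds plus 3 SD, cut at about 10% in these data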;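 also: 0% = DMSO wells and 100% = sodium butyrate wells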
hcDAF12 agonist = H. contortus DAF-12 activation, primary screen | 370,000 compounds, 1.4% hits | AID 652067 | HEK293 hcDAF-12 lit1-tk-luc reporter, luminescence; 0% DMSO, 100% Δ7-dafachronic acid | activation, % at 6.8 µM;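 active = activation above the mean of all tested compounds plus 3 SD, cut at about 5.5% in these data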;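 also: 100% = response to 3 µM Δ7-dafachronic acid high control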
ssDAF12 agonist = S. stercoralis DAF-12 activation, primary screen | AID 652126 | 370,000 compounds, 1% hits | activation, % at 6.8 µM | HEK293 ssDAF-12/GRIP1 lit1-tk-luc reporter, luminescence; % of 3 µM dafachronic acid response;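 active = activation above the mean over all tested compounds plus 3 SD, cut at about 0.9% in these data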;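 also: 0% = DMSO-only wells and 100% = 3 µM delta7-dafachronic acid wells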
DAX1 inh-1 = inhibitors of DAX1 repression of SF-1 activated StAR promoter | HEK293T StAR-luciferase reporter, SF-1/DAX-1 repression relief | inhibition, % at 6.8 µM | 370,000 compounds, 1.1% hits | AID 652010;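 active = inhibition above the mean over all tested compounds plus 3 SD, cut at about 3.6% in these data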;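 also: 0% = DAX-1 cells with DMSO and 100% = cells lacking DAX-1 with DMSO; higher inhibition means more luminescence from relief of DAX-1 repression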
DAX1 inh-2 = inhibitors of human orphan nuclear receptor DAX1 (NR0B1); P51843; HEK293 Gal4-DAX1 luciferase reporter, luminescence; inhibition, % at 6.75 µM; 340,000 compounds, 0.99% hits; AID 504766;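 active = inhibition above the mean over all tested compounds plus 3 SD, cut at about 4.2% in these data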;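 also: 0% = DAX1-transfected cells with DMSO and 100% = empty-vector control cells with DMSO; inhibition shows as a rise in luminescence from relieved DAX1 repression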
Target sequence (P51843 207-470 limits assumed): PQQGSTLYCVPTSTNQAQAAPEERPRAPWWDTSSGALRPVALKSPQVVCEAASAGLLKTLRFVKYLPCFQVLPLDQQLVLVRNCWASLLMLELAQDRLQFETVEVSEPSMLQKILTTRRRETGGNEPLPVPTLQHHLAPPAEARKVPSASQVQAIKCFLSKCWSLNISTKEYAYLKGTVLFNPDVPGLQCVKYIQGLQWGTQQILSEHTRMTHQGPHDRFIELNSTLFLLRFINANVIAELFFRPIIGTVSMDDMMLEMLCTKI
Numbers without * were called inactive; x = no result shown. Sampled rows, rich in hits. Any-hit rate of the full collection: about 4.1%.

SMILES	hgDAF12 agonist	hcDAF12 agonist	ssDAF12 agonist	DAX1 inh-1	DAX1 inh-2
COC(=O)C1CCCN(C(=O)C2CCN(S(=O)(=O)c3ccccc3[N+](=O)[O-])CC2)C1 (centres undefined)	1	2	-1	0	x
CCCCOCCCNC(=O)C[C@H]1C[C@@]2(C(=O)OC)C(=C[C@H](COCc3ccccc3)O[C@@H]2C)N(CCc2ccc(OC)c(OC)c2)C1=O	-3	-4	-2	0	x
Cc1ccnc(NC(=O)CCCOc2cc(=O)n(C)c3ccccc23)c1	2	-1	0	0	7.0*
COc1ccccc1/C=C1/C(=O)N(c2ccccc2)N=C1C	1	1	-1	0	0
CCNC(=O)N(C)[C@H]1C[C@H]2c3[nH]c4c(-c5ccccc5)cccc4c3CCN2C(=O)[C@H]1[C@H](C)O	-3	0	-1	-1	x
COC(=O)c1cc2c(c3c4cc(C)ccc4n(S(=O)(=O)c4cccc(C)c4)c13)C(=O)N(Cc1ccccc1OC)C2	1	1	-1	0	x
COc1cc2c(cc1OC)C1CCc3cc4c(cc3C1N=C2)OCO4 (centres undefined)	11*	2	0	2	1
CC(C)c1ccc(OCC(=O)NC2=NCCS2)cc1	7	5	0	3.7*	1
CSCCC(NC(=O)c1ccc(Cl)cc1)C(=O)OCC(=O)NCc1ccco1 (centres undefined)	0	1	-1	1	-1
Cc1cccc(Nc2nnc(SCC(=O)NCC3CCCO3)s2)c1C (centres undefined)	6	2	-1	-1	-1
COc1ccccc1OC(C)C(=O)Nc1ccc2c(c1)OCCO2 (centres undefined)	-1	-2	-1	0	0
O=C(Nc1ccc(S(=O)(=O)N2CCCC2)cc1)c1cc(=O)c2ccccc2o1	2	0	-1	1	4.3*
CCc1ccc(C(=O)Nc2ccc3c(c2)n(C)c(=O)n3C)cc1	2	-1	-1	0	5.9*
CC(C)CCNC(=O)C(=O)Nc1ccccc1	13*	1	0	3	2
Cc1cc(NC(=O)C(C)C)n(-c2nc3ccccc3s2)n1	3	6	0.9*	1	0
CCc1ccc2nc(NC(=O)Cn3cnc4ccccc4c3=O)sc2c1	5	3	1.2*	1	3
Cc1cccc(-c2nc(-c3ccncc3)no2)c1	11*	3	1	2	5.3*
COc1ccc(OC)c2sc(NC(=O)c3cccc(N4C(=O)CCC4=O)c3)nc12	6	1	-1	1	4.5*
Cc1ccc(Cl)cc1N1CCN(C(=O)Cc2c(C(=O)O)[nH]c3ccc(Cl)cc23)CC1	-2	1	0	0	0
O=C(OCc1nnc(-c2ccccc2)o1)C12CC3CC(CC(Br)(C3)C1)C2	2	0	-1	1	4.8*
O=C1OCc2cc(NC(=O)C3CCCO3)ccc21 (centres undefined)	4	5.8*	-1	0	-1
CCC[C@H]1[C@@H](OC(=O)NCc2ccc(OC)c(OC)c2)CC[C@@]23CCCN2C(=O)CCC[C@@H]13	1	0	-2	x	x
CS(=O)(=O)c1ccc(C(=O)NCC2(N3CCCCC3)CCCCC2)cc1	1	0	0	3	2
N#CCCCc1cn(-c2ccc(-c3noc4c3C(=O)N(CC(=O)N3CCOCC3)CC4)cc2)nn1	0	0	-1	1	x
CN(C)CCN1C(=O)c2cccc3cc([N+](=O)[O-])cc(c23)C1=O	-5	6.5*	0	-7	6.9*
SMILES	hgDAF12 agonist	hcDAF12 agonist	ssDAF12 agonist	DAX1 inh-1	DAX1 inh-2
COc1ccc(C(=O)NCCNC(=O)c2ccc(OC)cc2)cc1	2	-3	-2	0	0
CC(=O)c1ccc(OCc2cc(C(=O)N(C)Cc3ccccn3)no2)cc1	9	4	1.0*	4.0*	0
O=C(NC(=S)NC1CCCc2ccccc21)c1ccco1 (centres undefined)	-1	-1	-2	-1	0
Cn1c(-c2ccccc2)cc2onc(-c3ccccc3)c2c1=O	4	5.6*	0	3	2
COC(=O)[C@H](C(C)C)N1CCc2nnn(CC3CCCCC3)c2-c2cc(F)ccc2S1(=O)=O	1	-2	-1	-1	x
Cc1cc(NCc2ccccn2)n2ncc(-c3ccc(Cl)cc3)c2n1	9	3	-1	1	x
CNc1cccc(-c2ccc(C(C)=O)s2)n1	10	0	-1	4.0*	x
O=C1Nc2ccccc2/C1=N\N=C\c1ccc(O)c(O)c1	0	3	-1	0	4.5*
CC(Oc1ccccc1)C(=O)NC1=NCCS1 (centres undefined)	5	1	0	4.0*	4
CCc1cc2ccccc2nc1Cl	0	0	-1	0	6.1*
COc1ccc(NC(=O)NCCN2C(=O)C3C4C=CC(C4)C3C2=O)cc1 (centres undefined)	9	0	0	2	6.0*
Cn1cc([C@]2(O)C(=O)Nc3ccc(F)cc32)c2ccccc21	2	2	1.2*	-1	x
O=C(Nc1ccccc1)OCCOc1ccccc1	12*	2	-1	1	3
Cn1c(/C(C#N)=C(\O)c2ccc([N+](=O)[O-])cc2)nc2ccccc21	0	5	0	0	0
CCCC[C@H]1C2CC(OC(=O)Nc3ccccc3OC)C(C2)[C@H]2CCCCN21 (some centres undefined)	0	0	0	1	x
CC(C)C[C@H]1COc2cc(Br)ccc2S(=O)(=O)N1Cc1cn(Cc2ccc(Br)cc2)nn1	0	-1	-2	0	x
COc1ccc(C(=O)NNC(=O)c2cc3ccccc3cc2O)cc1	0	3	0	-1	1
Oc1ccc(-c2csc(-c3cccnc3)n2)cc1O	13*	0	0	1	1
COc1ccc(NC(=O)c2cc(F)cc(F)c2)cc1Cl	8	-1	-1	1	0
O=C(CCn1nnc(-c2cccs2)n1)N1CCCC1	1	-1	-1	1	x
COc1ccc(NC(=O)c2scc(S(=O)(=O)C(C)C)c2N)cc1	11*	5	1.2*	2	2
Cc1ccc(Cc2c(-c3ccc(C)cc3)nc3ccc(Cl)cn23)cc1	7	2	0	3.8*	2
COc1ccc(NC(=O)c2cccc3ccccc23)cc1	11*	1	-1	0	0
c1ccc(-c2cnc(-c3ccccn3)nn2)cc1	11*	4	1	3	2
Cn1c(NCCOc2ccccc2)nc2cc(-c3ccc(F)cc3)sc2c1=O	-1	-1	-2	1	x
Cc1coc2cc3oc(=O)c(CCC(=O)NCC(=O)O)c(C)c3cc12	1	0	-1	0	6.1*

Compound activity deposited in PubChem BioAssay by The Scripps Research Institute Molecular Screening Center.
